# Screens: PubChem, The Scripps Research Institute Molecular Screening Center
# OPRM1-OPRD1 inv: inverse agonists of MOR-DOR heterodimerization, primary screen, cell-based, luminescence; 340,000 compounds, 0.21% hits; inhibition, % at 9.3 µM; Mu-type opioid receptor (Homo sapiens) + Delta-type opioid receptor (Homo sapiens), …; cell-based MOR-DOR heterodimer luminescence, inverse agonism; in the data active means inhibition above about 22%, passing the limit was not always enough;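 further: 0% = cells with DMSO and 100% = wells without cells with DMSO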
# HTR5A inv ag: HTR5A inverse agonists in luminescence cell assay, primary screen, counter-screen for OPRM1-OPRD1 heterodimer inverse agonist project, full-deck HTS; 340,000 compounds, 0.083% hits; inhibition, % at 9.3 µM; HTR5A cell line, inverse agonism; in the data active means inhibition mostly above about 23%, no sharp cut-off; inactive means mostly below about 18%;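 further: 0% = cells with DMSO and 100% = no-cell wells with DMSO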
# Target sequence (P47898 whole entry, looked up): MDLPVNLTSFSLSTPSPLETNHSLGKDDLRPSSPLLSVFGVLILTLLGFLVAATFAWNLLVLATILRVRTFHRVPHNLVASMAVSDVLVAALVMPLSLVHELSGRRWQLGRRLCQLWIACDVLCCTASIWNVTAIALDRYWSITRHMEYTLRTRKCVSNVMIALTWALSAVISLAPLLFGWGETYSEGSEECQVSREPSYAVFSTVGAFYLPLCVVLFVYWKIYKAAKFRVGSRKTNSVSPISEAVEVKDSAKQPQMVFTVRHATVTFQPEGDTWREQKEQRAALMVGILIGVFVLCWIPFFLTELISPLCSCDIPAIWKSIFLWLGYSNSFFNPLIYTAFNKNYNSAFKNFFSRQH
# MOR-DOR ag: agonists of OPRM1-OPRD1 heterodimerization, primary screen, cell-based, luminescence | Mu-type opioid receptor (Homo sapiens) + Delta-type opioid receptor (Homo sapiens), … | cells | activation, % at 9.3 µM | 340,000 compounds, 0.3% hits | AID 504326, 2011; in the data active means activation above about 18%;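 further: 0% = vehicle-treated cells and 100% = reference agonist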
# HTR5A ag ctr: HTR5A agonists in luminescence cell assay, primary screen, counter-screen for OPRM1-OPRD1 heterodimer agonist project, full-deck HTS; 340,000 compounds, 0.61% hits; 5-hydroxytryptamine receptor 5A (Homo sapiens), P47898; activation, % at 9.3 µM; AID 504692, 2011; cell-based; in the data active means activation mostly above about 9.5%, no sharp cut-off; inactive means mostly below about 7.6%;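 further: 0% = cells with vehicle only and 100% = reference agonist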
# * = called active by the depositor. In the library only some 1.1% were active in any assay of this set; here they are far more common.
SMILES,OPRM1-OPRD1 inv,HTR5A inv ag,MOR-DOR ag,HTR5A ag ctr
O=C(c1ccccc1F)N1C(=O)c2cccc3cccc1c23,-13,-38,2,12*
Nc1ccc(C(=O)OCC(=O)c2cccc([N+](=O)[O-])c2)cc1,19,18,-3,-7
COc1ccc(OC)c(CN2CCN(CCc3ccccc3)C(CCO)C2)c1 (stereo unspecified),-15,0,3,0
Cc1cc(C(=O)NNc2ccccc2F)no1,20,-38,-4,-3
O=C1C=C(O)c2cccc(O)c2C1=O,-9,3,2,2
COCCn1c(SCC(=O)NCc2ccc(F)cc2)nc2ccccc21,1,-24,0,13*
C=C(C)Cn1c(SCC)nc2ccccc2c1=O,-33,7,6,12*
CCOC(=O)c1sc(N(Cc2ccccc2)C(=O)COC(=O)c2ccccc2O)nc1C,1,-7,0,2
COc1c(C)cccc1C(=O)NCc1ccc2c(c1)OCO2,0,3,0,-1
Cn1cc(CN2CCC(n3nccc3NC(=O)CCc3ccccc3)CC2)cn1,7,-13,-1,10*
CC1=CC2C(C(O)CC3(C)C2CC(C)C32OCOC23COCO3)C2(C)C/C(=C\O)C(=O)C=C12 (stereo unspecified),-112,-120,26*,31*
CC(C)CN1C(Nc2ccccc2)=NC[C@@H]1C,13,-18,-3,-1
COCCn1c(N)c(C(=O)NCC2CCCO2)c2nc3ccccc3nc21 (stereo unspecified),18,-6,-3,0
COc1cccc(N(C(=O)c2snc(C(N)=O)c2N)C(C(=O)NCC2CCCO2)c2cccs2)c1 (stereo unspecified),-3,8,0,-3
Cc1cc(NC(=O)c2cc3cccc([N+](=O)[O-])c3[nH]2)ccc1F,-30,-36,6,12*
CN1CCN(S(=O)(=O)c2ccc(NC(=O)c3ccccc3F)cc2)CC1,2,-29,0,8.6*
CC(c1ccccc1)n1cc(C(=O)NCC2COc3ccccc3O2)nn1 (stereo unspecified),-4,-37,1,12*
COc1ccccc1OCC(=O)/C=C1/N(C)c2ccccc2C1(C)C,-13,12,3,-5
O=C(CNC(=O)C1CCCCC1)OCC(=O)c1ccc(F)cc1,7,0,-1,0
COc1ccc(NC(=O)COC(=O)c2ccccc2SCC(=O)N2CCCC2)cc1,-4,11,1,-4
S=C(Nc1ccc(Cl)c(Cl)c1)NC1CCN(Cc2ccccc2)CC1,-135,-23,23*,12*
O=C(OCC(=O)N1CCCCC1)c1cc(=O)[nH]c2ccccc12,0,17,0,13*
CC(=O)Nc1ccc(NS(=O)(=O)c2ccc(CN3C(=O)c4cccnc4C3=O)cc2)cc1,10,-13,-2,0
N#CCCN(C(=O)COC(=O)CCc1nc2ccccc2c(=O)[nH]1)c1ccc(F)cc1,7,-38,-1,10*
Cc1ccccc1Nc1nc(N)nc(C)c1Br,7,-7,-1,2
SMILES,OPRM1-OPRD1 inv,HTR5A inv ag,MOR-DOR ag,HTR5A ag ctr
CCOc1ccc(CCNC(=O)COC(=O)c2cccc(S(=O)(=O)N3CCOCC3)c2)cc1OCC,12,1,-2,0
CCN(C[C@H]1N[C@@](Cc2ccccc2)(C(=O)OC)[C@H]2C(=O)N(C)C(=O)[C@@H]12)S(=O)(=O)c1ccc(C(C)(C)C)cc1,2,3,0,-1
CS(=O)(=O)N1CCC(C(=O)Nc2cc(Cl)c(Cl)cc2Cl)CC1,17,-33,-3,3
COc1ccccc1C(CNC(=O)c1cccc(NS(=O)(=O)c2ccc(C)c(F)c2)c1)N(C)C (stereo unspecified),-44,-2,7,1
COc1ccccc1CN1CC(C(=O)NCCc2ncccc2C)CCC1=O (stereo unspecified),9,-14,-2,3
Cc1ccc(CNCC(=O)Nc2ccc(C)cc2Br)cc1,-10,13,2,12*
Cc1ccc(S(=O)(=O)NCc2ccc(C(=O)N3CCN(c4ccc([N+](=O)[O-])cc4)CC3)cc2)cc1,-20,0,4,11*
NC(=O)c1cc(Cc2ccccc2)sc1NC(=O)c1ccco1,-5,-10,1,3
Cc1ccccc1N1CCN(CCC(=O)Nc2ccc(F)cc2)CC1,1,14,0,-4
